PubChem BioAssay AID686979 (National Center for Advancing Translational Sciences (NCATS), 2013)
In all, about 420,000 compounds went through this assay and about 50,000 (12%) were called active. Another 26% or so got no clear call; they are omitted. The sample holds actives, similar compounds and a random draw of the others, so the mix is not that of the screen. Unmarked numbers belong to inactive results. Calls come from the whole dose curve; as a rule, active = well fitted inhibition curve with a large enough effect; inconclusive = small, poorly fitted or top-dose-only effect; inactive = flat fitted curve, though single readings scatter.

assay: qHTS for Inhibitors of human tyrosyl-DNA phosphodiesterase 1 (TDP1): qHTS in cells in presence of CPT; details: chicken DT40 Tdp1-/-;hTDP1 cells + 20 nM CPT, ATP luminescence, 48 h; series mostly up to 46.2 µM; activity change, negative = growth inhibition: at the top concentration; note: nearly all actives have a fitted effect of over 55% in size
Outline: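 Cell growth measured by CellTiter-Glo luminescence after a minimum 48 h, 37 C compound exposure with 20 nM CPT in Tdp1-knockout DT40 cells stably expressing hTDP1, seeded 400/well; qHTS titration format.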
% is set by controls: 0 for no effect and ±100 for the full control effect; potency is the fitted concentration of half-maximal effect.

Compound | activity change, negative = growth inhibition | Potency
O=c1cc(-c2ccccc2)nc(N2CCCCC2)[nH]1 | -25.1% | –
O=C(NC1CC(=O)N(c2ccc(Cl)cc2)C1)C1CCCC1 (stereo unspecified) | -4.39% | –
Cc1nc2ccc(S(=O)(=O)N(C)CC(=O)NC(C)c3ccccc3)cc2s1 (stereo unspecified) | -11.6% | –
COc1cc(OC)c(N(C)C(=O)c2cc3c(=O)oc4ccccc4c3s2)cc1Cl | 4.07% | –
CCSC1=NCCN1C(=O)c1ccc(S(=O)(=O)N(CC)CC)cc1 | 9.95% | –
Cc1ccc(NC(=O)CN2CCc3ccccc3C2)cc1C | -29.3% | –
Cc1ccc(NC(=O)c2ccco2)cc1 | 16.3% | –
CC(C)c1c(C(=O)N/N=C/c2ccc(-c3ccccc3)cc2)nnn1-c1nonc1N | 4.68% | –
O=[N+]([O-])c1ccc(O)c(/C=N/Nc2ccccc2[N+](=O)[O-])c1 | – | 3.26 µM (active)
O=S(=O)(c1ccc(Br)cc1)n1ccc2ccccc21 | – | 13 µM (active)
COc1ccc(C)cc1Nc1nc(C)nc2c1oc1ccccc12 | -29.3% | –
CCC(C)C(CO)NC(=O)/C=C/[C@H]1O[C@@H](n2cnc3c(NC(=O)c4ccccc4)ncnc32)[C@H](O)[C@@H]1O (stereo partly specified) | 3.57% | –
Cc1ccc(S(=O)(=O)N2CCN(C(=O)c3cc(S(=O)(=O)N4CCOCC4)ccc3F)CC2)cc1 | -24.8% | –
OCCN1CCN(CCO)C1=S | 5.79% | –
O=C(Nc1ccc(Cl)c(C(F)(F)F)c1)C1Cc2c(-c3ccccc3Oc3ccccc3)ccnc2O1 (stereo unspecified) | – | 18.4 µM (active)
C=CCNC(=O)COC(=O)CNC(=O)c1cc(Cl)cc([N+](=O)[O-])c1 | -4.44% | –
Cc1cc(/C=C2\SC(=O)N(C)C2=O)c(C)n1-c1cccc(C(=O)O)c1 | -27.4% | –
COc1ccccc1CNC(=O)c1cc(-c2cc(F)ccc2OC)n[nH]1 | -10.3% | –
COc1ccc(S(=O)(=O)Nc2ccc3oc(C)c(C(C)=O)c3c2)cc1 | – | 3.26 µM (active)
COC(=O)c1c(NC(=O)CN2CCN(S(=O)(=O)c3ccccc3[N+](=O)[O-])CC2)sc2c1CCC(C)C2 (stereo unspecified) | -7.69% | –
C/C(CC(=O)Nc1cccc(F)c1)=N\NC(=O)C(=O)NC1CCCCC1 | -14.6% | –
CC(C(=O)NCCc1ccc(S(N)(=O)=O)cc1)N1C(=O)CC(C)(C)Sc2ccccc21 (stereo unspecified) | 19.7% | –
COCC(=O)Nc1cc(C(=O)N2CCCC(c3ccccc3)CC2)c2c(c1)nc(-c1ccncc1)n2C (stereo unspecified) | 6.88% [at 9.04 µM] | –
CCOC(=O)c1c(-c2ccccc2)oc2cc(Br)c(O)cc12 | -23% | –
COCCn1cnc2c1c(=O)n(CC(=O)NN)c(=O)n2Cc1ccccc1 | -19.6% | –
CCN(CCN(C)C)C(=O)c1ccc2nc(C)c(N(C)C(=O)CCc3ccccc3)n2c1 | 13.7% | –

Compound | activity change, negative = growth inhibition | Potency
CC(Sc1nncn1C)C(=O)NCCC1=CCCCC1 (stereo unspecified) | -1.08% | –
C[C@@H]1ON(C)[C@H]2C[C@H]3c4cc(N5CCN(C)CC5)ccc4CCN3C(=O)[C@@H]12 | -7.89% | –
CCN1/C(=C\c2ccc3ccccc3[n+]2CC)Sc2cc(C)ccc21 | – | 0.184 µM (active)
CCOc1cc(C(=O)Nc2c(C)ccc3nsnc23)cc(OCC)c1OCC | -8.86% | –
CCCn1c(=N)n(CC(O)COc2ccccc2OC)c2ccccc21 (stereo unspecified) | – | 11.6 µM (active)
CC(=NNC(=O)c1ccc2nc[nH]c2c1)c1ccc(Br)cc1 | -16.2% | –
O=C(c1ccc(Cl)c(Cl)c1)N1CCCC1 | 3.77% | –
CCCCc1nc2ccccc2c(NC(=O)CN2CCN(C)CC2)c1CCC | -15.1% | –
O=C(CCc1ccccc1)Nc1ncc([N+](=O)[O-])s1 | – | 20.6 µM (active)
CCOC1=C2CN(S(=O)(=O)c3ccc(C)cc3)[C@H](c3cccs3)C[C@H]2[C@H]2C(=O)N(c3ccccc3)C(=O)[C@H]2C1 | -20.8% | –
Cc1ccc(S(=O)(=O)N2CCCCC2)cc1C(=O)N1CCN(CCO)CC1 | -19.4% | –
CN1C(=O)c2ccc(C(=O)Nc3ccc(Br)cn3)cc2C1=O | -2.38% | –
COc1ccc(-n2c(C)cc(C(=O)CSc3nnc(-c4cccs4)o3)c2C)cc1 | – | 16.4 µM (active)
CCOc1ccc(C(=O)CCN2CCOCC2)cc1 | – | 3.26 µM (active)
COc1ccccc1C1=CC(=O)CCC1 | -2.66% | –
Cc1cc(C)cc(OCC(=O)Nc2ccc(S(=O)(=O)Nc3ccccn3)cc2)c1 | -11.1% | –
Cc1csc2nc(COC(=O)c3ccc(NC(=O)COc4ccccc4F)cc3)cc(=O)n12 | – | 18.4 µM (active)
NS(=O)(=O)c1ccc(NC(=O)COC(=O)c2cc3ccccc3oc2=O)cc1 | -17.9% | –
CCc1ccnc(NS(=O)(=O)c2ccc3c(c2)OCCO3)c1 | 0.676% | –
CN(C)S(=O)(=O)c1ccc(NC(=O)N2CCOCC2)cc1 | -5.71% | –
Cc1cc(S(=O)(=O)NCc2ccccn2)c(Cl)cc1Cl | -2.32% | –
CC(C)[C@H]1CC[C@@H](C)C[C@H]1O | 31.4% | –
O=C(CN1CCC(NC(=O)C2CC2)CC1)Nc1ccccc1[N+](=O)[O-] | -6.93% | –
CCOC(=O)CSc1nnc(-c2ccco2)n1C | -0.885% | –
CCC(CC)C(=O)Nc1c2c(nn1-c1ccc(C)cc1)CS(=O)(=O)C2 | -16.7% | –
